Out of some 5,500 compounds screened, about 2,000 (36%) were called active. Roughly 18% stayed inconclusive and do not appear here. No stated cut-off is given here; in the data, active means normalized growth mostly below about 0.91 (no sharp cut-off); inconclusive means no clear call, values can overlap the other calls; inactive means mostly above about 0.92. The list shows a part of the results.
Assay: chemical genetic growth profiling, strain panel (AID 1159580);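 further: tested at 20 µM; growth read once vehicle control cultures reached saturation at 30 °C; 1 = growth at the plate median or of vehicle wells; lower values mean less growth of the strain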
Conditions: S. cerevisiae deletion strains, growth OD

Measured: normalized growth

O=C1[O][Bi][O]c2ccccc21
inactive: locus YAL021C, strain ccr4, hits give low values 1.06 | locus YAL026C, strain drs2, hits give low values 1.05 | locus YAL030W, strain snc1, hits give low values 0.972 | locus YBL061C, strain skt5, hits give low values 1.04 | locus YBR009C, strain hhf1, hits give low values 0.981 | locus YBR023C, strain chs3, hits give low values 1.05 | locus YBR171W, strain sec66, hits give low values 1.07 | locus YBR231C, strain swc5, hits give low values 1.02 | locus YBR279W, strain paf1, hits give low values 0.932 | locus YCL011C, strain gbp2, hits give low values 0.966 | locus YCL016C, strain dcc1, hits give low values 1.04 | locus YCL061C, strain MRC1, hits give low values 1.05 | locus YCL069W, strain vba3, hits give low values 1.06 | locus YCR088W, strain abp1, hits give low values 1.07 | locus YDL005C, strain med2, hits give low values 1.05 | locus YDL040C, strain nat1, hits give low values 1.03 | locus YDR001C, strain nth1, hits give low values 1.03 | locus YDR069C, strain doa4, hits give low values 0.944 | locus YDR137W, strain rgp1, hits give low values 1 | locus YDR159W, strain sac3, hits give low values 0.954 | locus YDR297W, strain sur2, hits give low values 0.94 | locus YDR334W, strain swr1, hits give low values 1.05 | locus YDR335W, strain msn5, hits give low values 1.04 | locus YDR392W, strain spt3, hits give low values 1.03 | locus YEL003W, strain gim4, hits give low values 1.03 | locus YEL037C, strain rad23, hits give low values 1.03 | locus YEL061C, strain CIN8 (second series), hits give low values 1.02 | locus YER015W, strain faa2, hits give low values 0.951 | locus YER016W, strain bim1, hits give low values 1.05 | locus YER111C, strain swi4, hits give low values 1.02 | locus YER155C, strain BEM2 (second series), hits give low values 0.997 | locus YGL167C, strain pmr1, hits give low values 1.03 | locus YGL227W, strain vid30, hits give low values 1.05 | locus YGL253W, strain hxk2, hits give low values 1.05 | locus YHR013C, strain ard1, hits give low values 1.02 | locus YHR030C, strain SLT2, hits give low values 0.996 | locus YHR079C, strain IRE1, hits give low values 0.985 | locus YHR142W, strain chs7, hits give low values 1.08 | locus YJL092W, strain hpr5, hits give low values 1.06 | locus YJL095W, strain BCK1, hits give low values 1.02 | locus YJL115W, strain asf1, hits give low values 1.03 | locus YJL129C, strain trk1, hits give low values 1.05 | locus YJL154C, strain vps35, hits give low values 1.04 | locus YJL166W, strain qcr8, hits give low values 0.937 | locus YJR066W, strain TOR1, hits give low values 0.925 | locus YKL160W, strain elf1, hits give low values 0.996 | locus YKR026C, strain gcn3, hits give low values 1.05 | locus YKR091W, strain srl3, hits give low values 1.04 | locus YLL001W, strain dnm1, hits give low values 1.04 | locus YLL026W, hits give low values 1.01 | locus YLL041C, strain sdh2, hits give low values 1.04 | locus YLR027C, strain aat2, hits give low values 1.04 | locus YLR113W, strain HOG1, hits give low values 1.06 | locus YLR221C, strain rsa3, hits give low values 1.02 | locus YLR258W, strain gsy2, hits give low values 1.02 | locus YLR262C, strain YPT6 (second series), hits give low values 1.06 | locus YLR320W, strain mms22, hits give low values 1.03 | locus YLR342W, strain FKS1, hits give low values 1.01 | locus YLR357W, strain rsc2, hits give low values 1 | locus YLR370C, strain arc18, hits give low values 1.06 | locus YLR384C, strain iki3, hits give low values 1.01 | locus YML120C, strain ndi1, hits give low values 1.03 | locus YMR125W, strain sto1, hits give low values 1.04 | locus YMR129W, hits give low values 0.96 | locus YMR205C, strain PFK2, hits give low values 0.985 | locus YMR231W, strain pep5, hits give low values 1.02 | locus YNL071W, strain lat1, hits give low values 1.03 | locus YNL183C, strain NPR1, hits give low values 0.936 | locus YNL248C, strain rpa49, hits give low values 1.07 | locus YNL322C, strain KRE1 (second series), hits give low values 1.05 | locus YNR049C, strain mso1, hits give low values 1.05 | locus YOR001W, strain rrp6, hits give low values 1.06 | locus YOR070C, strain gyp1, hits give low values 1.03 | locus YOR080W, strain dia2, hits give low values 1.05 | locus YOR083W, strain WHI5, hits give low values 1.03 | locus YOR231W, strain MKK1, hits give low values 1.02 | locus YOR265W, strain rbl2, hits give low values 1.04 | locus YOR290C, strain snf2, hits give low values 1.01 | locus YPL051W, strain arl3, hits give low values 0.945 | locus YPL078C, strain atp4, hits give low values 1.04 | locus YPL106C, strain sse1, hits give low values 1 | locus YPL240C, strain hsp82, hits give low values 1.02 | locus YPL256C, strain CLN2, hits give low values 1
active: locus YDR195W, strain ref2 1.3 [resistant] | locus YFR010W, strain ubp6, hits give low values 1.11 [resistant] | locus YGL173C, strain kem1, hits give low values 0.416 | locus YGL240W, strain doc1, hits give low values 1.13 [resistant] | locus YHR027C, strain rpn1, hits give low values 0.904 | locus YJL095W, strain BCK1 (second series), hits give low values 0.914 | locus YJL164C, strain tpk1, hits give low values 0.732 | locus YMR058W, strain fet3, hits give low values 0.851 | locus YNL209W, strain ssb2, hits give low values 0.923 | locus YOR106W, strain vam3, hits give low values 0.861 | locus YOR270C, strain vph1, hits give low values 1.35 [resistant]
